Test results as given in PubChem BioAssay (NCATS).
A number with no mark means an inactive call. Inconclusive results are not listed. Entries that show only a call come without a potency. Calls of active or inactive are those of the source. Unless noted, calls come from the whole dose curve; as a rule, active = well fitted curve in the direction sought with a large enough effect; inconclusive = small, poorly fitted or top-dose-only effect, or another doubt; inactive = no such curve, though single readings can be large; an effect the other way counts as inactive or inconclusive.

Key:
[1] = biological target: Lysosomal acid glucosylceramidase (Homo sapiens) (UniProt P04062); assay: Glucocerebrosidase-p2 (AID 348; in the data active = potency below about 10 µM; note: potency is the fitted concentration of half-maximal effect); conditions: purified GBA, blue fluorogenic substrate, 40 min
Method in brief: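 Normal human glucocerebrosidase (0.2 nM) with blue fluorogenic substrate (80 uM final) in citrate/phosphate pH 5.9 with 10mM sodium taurocholate, 0.01% tween-20; 40 min RT, NaOH/glycine stop; fluorescence Ex 365/Em 440; AC50 from a titration from 0.6 nM upwards.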

[2] = AP1 Signaling Pathway (AID 357; active = well fitted curve in either direction with a large enough effect, not every such curve was filed as active;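 note: ME-180 reporter cells stimulated with EGF at its EC50 level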); conditions: ME-180 AP-1-bla reporter, EGF-induced, beta-lactamase ratio, 5 h; at 7.69 µM (top of the series) unless noted
Method in brief: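 First, ME-180 AP-1-bla cells were cultured overnight at 37 °C in low-serum Opti-MEM. Next, titrated compounds with EC50 EGF were incubated 5 hours. Finally, CCF4 was added for 2.5 hours and the 460/530 nm ratio recorded.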

[3] = NFAT Signaling Pathway (AID 444; active = well fitted curve in either direction with a large enough effect, not every such curve was filed as active;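 note: carbachol stimulus at about its EC50 of 1 µM final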); conditions: Jurkat NFAT-bla M1, carbachol, beta-lactamase ratio, 5 h; at 7.69 µM (top of the series) unless noted
Method in brief: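 Jurkat cells carrying an NFAT-driven β-lactamase reporter and co-transfected muscarinic M1 receptor were treated with compound plus carbachol (1 uM final, an EC50 level) for 5 h at 37 °C. CCF4 loading followed for 1 h at RT; 460/530 nm ratio gave %activity.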

[4] = Stat Signaling Pathway (AID 446; active = well fitted curve in either direction with a large enough effect, not every such curve was filed as active;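 note: ME-180 cervical cancer cells given 40 pM IL-6 alongside compound; SIE-controlled beta-lactamase reporter measured as 460/530 nm FRET emission ratio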); conditions: ME-180 (cervical carcinoma) SIE beta-lactamase reporter, IL-6 stimulated, 5 h; series mostly up to 7.69 µM
Method in brief: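 Emission at 460 and 530 nm (excitation 405 nm) reports SIE-controlled beta-lactamase in ME-180 cells. Cells received compound with 40 pM IL-6 for 5 hrs at 37 C; data scaled between 300 pM IL-6 and 125 nM JAK-inhibitor controls.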

[5] = biological target: Glucocorticoid receptor (Homo sapiens) (UniProt P04150); assay: GR-GFP Redistribution (AID 450;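 active = compounds whose dose series gives a full or clear partial fitted curve of increased nuclear translocation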; note: potency is the fitted concentration of half-maximal effect); conditions: U2OS GR-GFP nuclear translocation, laser cytometry, 2 h
[6] = biological target: Glucocorticoid receptor (Homo sapiens) (UniProt P04150); assay: GR-EFC Redistribution (AID 451; calls by dose curve; note: potency is the fitted concentration of half-maximal effect); conditions: CHO-K1 GR-EFC translocation, beta-gal luminescence, 2 h
Method in brief: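 CHO-K1 cells stably expressing nuclear-localized β-gal enzyme acceptor and GR fused C-terminally to the enzyme donor fragment; ligand-driven nuclear translocation restores β-gal by complementation. Compounds titrated up to 46 uM final, 2 h at 37 °C; luminescence read.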

[7] = biological target: Mitogen-activated protein kinase 10 (Mus musculus) (UniProt Q61831); assay: JNK3 AlphaScreen Assay (AID 530; active = well fitted curve in either direction with a large enough effect, not every such curve was filed as active;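 note: kinase came from lysate of stimulated human HepG2 cells; signal reports phosphorylation of biotinylated GST-cJun 1-79 at Ser73 with 10 µM ATP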); conditions: JNK3 lysate, c-Jun phosphorylation; series mostly up to 57.1 µM
Method in brief: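 Biotinylated GST-cJun(1-79) served as substrate for JNK3 in HepG2 lysates stimulated with IL-1beta and TNF-alpha. ATP was 10 uM final, pH 7.6. Ser73 phosphorylation was quantified by AlphaScreen (680 nm excitation).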

[8] = biological target: 3',5'-cyclic-AMP phosphodiesterase 4B (Homo sapiens) (UniProt Q07343); assay: qHTS Assay for Inhibitors of PDE-IV (AID 607; active = well fitted activation curve with a large enough effect in the main read-out, with a control signal flat, not every such curve was filed as active); conditions: HEK293 ACTOne CNG channel cells, membrane potential fluorescence; series mostly up to 22.9 µM
Method in brief: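 The readout is membrane depolarisation from a cAMP-sensing CNG channel, detected with a potential dye at ex 535/em 590. Cells were HEK293-derived (endogenous PDE-IV) at 1000 cells/well, titrated up to 22.9 uM final.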

[9] = biological target: Cytochrome P450 2C19 (Homo sapiens) (UniProt P33261); assay: qHTS Assay for Inhibitors and Substrates of Cytochrome P450 2C19 (AID 899); conditions: recombinant CYP2C19, luciferin-H EGE luminescence; series mostly up to 57.1 µM; note: potency is the fitted concentration of half-maximal effect; nearly all actives have a fitted effect of over 60% in size
Method in brief: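 In 50mM KPO4, the reaction held 5nM enzyme and KM-level (10uM) Luciferin-H EGE; it ran 60 min at 37C after NADPH regeneration and a 10 min compound preincubation. Luminescence values were scaled to 57uM ketoconazole as complete inhibition.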

[10] = biological target: Rap guanine nucleotide exchange factor 4 (Homo sapiens) (UniProt Q8WZA2); assay: Confirmatory qHTS for antagonist of cAMP-regulated guanine nucleotide exchange factor 4 (EPAC2) (AID 1645885); conditions: EPAC2 Rap1B-BODIPY-GDP exchange fluorescence, biochemical; series mostly up to 12.7 µM; note: nearly all actives have a fitted effect of over 25% in size; note: potency is the fitted concentration of half-maximal effect
[11] = biological target: Rap guanine nucleotide exchange factor 3 (Homo sapiens) (UniProt O95398); assay: Counterscreen qHTS for antagonist of cAMP-regulated guanine nucleotide exchange factor 3 (EPAC1) (AID 1645888); conditions: Rap1B-BODIPY-GDP nucleotide exchange, fluorescence; series mostly up to 154 µM;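 note: fluorescence loss as bound BODIPY-GDP is released from Rap1B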
Method in brief: (§1)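 Measured: fluorescence of BODIPY-GDP bound to Rap1B, which falls as exchange proceeds. Conditions include 50 uM competing GDP, 5 and 30 min reads, and a later cAMP challenge for antagonist detection.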

[12] = biological target: Rap guanine nucleotide exchange factor 3 (Homo sapiens) (UniProt O95398); assay: Counterscreen qHTS for agonist of cAMP-regulated guanine nucleotide exchange factor 3 (EPAC1) (AID 1645889); conditions: EPAC1 Rap1B-BODIPY-GDP exchange, fluorescence; series mostly up to 154 µM; note: nearly all actives have a fitted effect of over 40% in size
Method in brief: as §1

Chain of Rap guanine nucleotide exchange factor 3 (Homo sapiens) (O95398 whole entry, looked up): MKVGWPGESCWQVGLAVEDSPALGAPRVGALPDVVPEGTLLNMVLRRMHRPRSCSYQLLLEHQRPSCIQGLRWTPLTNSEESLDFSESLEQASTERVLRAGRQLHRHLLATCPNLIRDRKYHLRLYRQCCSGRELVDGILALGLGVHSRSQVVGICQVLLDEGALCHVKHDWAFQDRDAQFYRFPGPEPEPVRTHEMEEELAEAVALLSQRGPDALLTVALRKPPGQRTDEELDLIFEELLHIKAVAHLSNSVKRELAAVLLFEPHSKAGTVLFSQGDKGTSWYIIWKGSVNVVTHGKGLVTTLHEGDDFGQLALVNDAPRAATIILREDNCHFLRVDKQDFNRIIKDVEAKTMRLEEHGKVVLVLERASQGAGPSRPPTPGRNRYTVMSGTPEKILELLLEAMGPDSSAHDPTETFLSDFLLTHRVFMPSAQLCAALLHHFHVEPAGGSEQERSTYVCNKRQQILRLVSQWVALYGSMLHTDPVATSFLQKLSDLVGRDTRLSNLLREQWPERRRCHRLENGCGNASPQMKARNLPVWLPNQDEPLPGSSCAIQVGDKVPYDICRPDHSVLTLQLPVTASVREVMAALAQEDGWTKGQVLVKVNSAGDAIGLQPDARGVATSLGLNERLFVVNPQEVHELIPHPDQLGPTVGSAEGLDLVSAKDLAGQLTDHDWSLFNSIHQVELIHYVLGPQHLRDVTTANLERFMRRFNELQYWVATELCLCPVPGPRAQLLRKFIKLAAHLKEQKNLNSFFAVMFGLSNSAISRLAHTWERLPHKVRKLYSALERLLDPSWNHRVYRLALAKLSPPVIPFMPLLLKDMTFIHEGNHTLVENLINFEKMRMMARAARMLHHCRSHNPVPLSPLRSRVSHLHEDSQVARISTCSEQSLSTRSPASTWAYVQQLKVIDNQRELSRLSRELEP
Chain of Rap guanine nucleotide exchange factor 4 (Homo sapiens) (Q8WZA2 whole entry, looked up): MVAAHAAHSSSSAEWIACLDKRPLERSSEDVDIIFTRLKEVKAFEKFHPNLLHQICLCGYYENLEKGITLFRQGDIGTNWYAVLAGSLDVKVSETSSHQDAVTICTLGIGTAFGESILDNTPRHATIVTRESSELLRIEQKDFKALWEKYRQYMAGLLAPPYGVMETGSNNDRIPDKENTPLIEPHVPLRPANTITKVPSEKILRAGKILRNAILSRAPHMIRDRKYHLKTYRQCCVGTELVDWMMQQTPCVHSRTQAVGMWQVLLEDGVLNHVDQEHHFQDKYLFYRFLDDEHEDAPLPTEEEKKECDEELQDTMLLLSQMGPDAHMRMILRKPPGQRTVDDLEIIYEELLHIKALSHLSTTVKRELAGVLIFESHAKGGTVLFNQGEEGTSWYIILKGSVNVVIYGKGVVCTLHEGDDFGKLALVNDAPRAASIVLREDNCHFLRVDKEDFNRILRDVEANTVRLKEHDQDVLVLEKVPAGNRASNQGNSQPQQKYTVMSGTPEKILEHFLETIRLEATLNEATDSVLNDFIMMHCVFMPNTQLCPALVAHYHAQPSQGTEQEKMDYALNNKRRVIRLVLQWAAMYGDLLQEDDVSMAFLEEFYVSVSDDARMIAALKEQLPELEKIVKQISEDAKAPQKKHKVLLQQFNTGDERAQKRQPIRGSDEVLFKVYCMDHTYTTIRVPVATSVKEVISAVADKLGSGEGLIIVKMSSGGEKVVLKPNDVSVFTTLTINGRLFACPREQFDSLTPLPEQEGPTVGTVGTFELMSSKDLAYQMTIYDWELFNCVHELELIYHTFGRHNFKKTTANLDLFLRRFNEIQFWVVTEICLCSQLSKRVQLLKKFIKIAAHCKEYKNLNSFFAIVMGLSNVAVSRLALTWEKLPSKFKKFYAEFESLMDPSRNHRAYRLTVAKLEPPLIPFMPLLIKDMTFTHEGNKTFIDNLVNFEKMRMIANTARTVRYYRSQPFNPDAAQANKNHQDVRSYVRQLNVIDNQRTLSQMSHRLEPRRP
Chain of Glucocorticoid receptor (Homo sapiens) (P04150 whole entry, looked up, the tested form may be a part): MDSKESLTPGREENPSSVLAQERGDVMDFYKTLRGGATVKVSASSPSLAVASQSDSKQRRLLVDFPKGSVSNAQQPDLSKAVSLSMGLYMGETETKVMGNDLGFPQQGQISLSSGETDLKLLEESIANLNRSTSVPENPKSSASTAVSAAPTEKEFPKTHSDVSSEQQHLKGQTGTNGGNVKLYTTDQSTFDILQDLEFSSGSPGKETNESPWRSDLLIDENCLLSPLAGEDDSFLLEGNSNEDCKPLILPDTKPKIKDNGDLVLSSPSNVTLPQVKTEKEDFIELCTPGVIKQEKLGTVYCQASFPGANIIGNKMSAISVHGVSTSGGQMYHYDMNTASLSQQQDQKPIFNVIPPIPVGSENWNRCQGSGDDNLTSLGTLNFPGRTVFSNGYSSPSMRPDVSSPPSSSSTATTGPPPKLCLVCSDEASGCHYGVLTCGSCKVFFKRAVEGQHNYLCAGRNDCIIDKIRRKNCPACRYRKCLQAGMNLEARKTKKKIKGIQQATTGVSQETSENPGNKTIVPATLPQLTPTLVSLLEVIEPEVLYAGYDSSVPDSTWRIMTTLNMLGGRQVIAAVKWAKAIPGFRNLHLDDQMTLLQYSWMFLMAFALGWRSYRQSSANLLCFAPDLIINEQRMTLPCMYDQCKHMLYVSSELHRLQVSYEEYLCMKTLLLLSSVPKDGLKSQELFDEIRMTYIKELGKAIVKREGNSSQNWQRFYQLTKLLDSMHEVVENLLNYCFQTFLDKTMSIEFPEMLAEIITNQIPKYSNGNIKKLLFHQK
Chain of Cytochrome P450 2C19 (Homo sapiens) (P33261 whole entry, looked up): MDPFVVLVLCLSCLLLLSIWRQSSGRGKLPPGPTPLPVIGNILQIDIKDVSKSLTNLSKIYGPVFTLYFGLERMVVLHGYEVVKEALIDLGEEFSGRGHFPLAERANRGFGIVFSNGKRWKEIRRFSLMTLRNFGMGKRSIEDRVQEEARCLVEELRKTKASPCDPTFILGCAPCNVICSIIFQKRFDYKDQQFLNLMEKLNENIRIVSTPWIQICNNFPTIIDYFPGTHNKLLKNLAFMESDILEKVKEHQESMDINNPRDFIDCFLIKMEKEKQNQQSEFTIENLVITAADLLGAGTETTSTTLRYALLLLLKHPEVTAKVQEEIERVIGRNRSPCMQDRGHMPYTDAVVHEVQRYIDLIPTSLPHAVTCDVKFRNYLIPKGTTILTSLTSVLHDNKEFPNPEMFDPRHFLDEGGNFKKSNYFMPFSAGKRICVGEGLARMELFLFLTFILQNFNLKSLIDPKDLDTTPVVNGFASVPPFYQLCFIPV
Chain of 3',5'-cyclic-AMP phosphodiesterase 4B (Homo sapiens) (Q07343 whole entry, looked up): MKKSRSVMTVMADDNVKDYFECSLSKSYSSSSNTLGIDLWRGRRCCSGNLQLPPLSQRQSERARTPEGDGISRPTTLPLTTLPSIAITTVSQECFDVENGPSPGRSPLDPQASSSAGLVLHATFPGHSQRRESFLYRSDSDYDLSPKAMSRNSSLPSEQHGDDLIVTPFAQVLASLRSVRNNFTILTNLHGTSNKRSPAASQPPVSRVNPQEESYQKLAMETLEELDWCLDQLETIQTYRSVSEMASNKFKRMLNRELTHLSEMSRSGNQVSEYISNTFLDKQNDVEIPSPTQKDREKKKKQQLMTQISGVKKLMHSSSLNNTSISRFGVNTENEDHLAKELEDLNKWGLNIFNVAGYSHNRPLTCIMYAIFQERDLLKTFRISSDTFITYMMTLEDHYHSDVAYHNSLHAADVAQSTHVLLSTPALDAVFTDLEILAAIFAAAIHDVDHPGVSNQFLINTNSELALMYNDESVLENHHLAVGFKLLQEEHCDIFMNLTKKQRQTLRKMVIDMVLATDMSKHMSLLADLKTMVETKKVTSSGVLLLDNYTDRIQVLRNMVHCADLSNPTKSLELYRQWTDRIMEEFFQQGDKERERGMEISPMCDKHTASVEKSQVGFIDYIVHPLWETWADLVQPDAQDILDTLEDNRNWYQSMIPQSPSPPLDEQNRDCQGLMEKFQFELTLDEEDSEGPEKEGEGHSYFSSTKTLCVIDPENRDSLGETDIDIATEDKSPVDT
Chain of Lysosomal acid glucosylceramidase (Homo sapiens) (P04062 whole entry, looked up): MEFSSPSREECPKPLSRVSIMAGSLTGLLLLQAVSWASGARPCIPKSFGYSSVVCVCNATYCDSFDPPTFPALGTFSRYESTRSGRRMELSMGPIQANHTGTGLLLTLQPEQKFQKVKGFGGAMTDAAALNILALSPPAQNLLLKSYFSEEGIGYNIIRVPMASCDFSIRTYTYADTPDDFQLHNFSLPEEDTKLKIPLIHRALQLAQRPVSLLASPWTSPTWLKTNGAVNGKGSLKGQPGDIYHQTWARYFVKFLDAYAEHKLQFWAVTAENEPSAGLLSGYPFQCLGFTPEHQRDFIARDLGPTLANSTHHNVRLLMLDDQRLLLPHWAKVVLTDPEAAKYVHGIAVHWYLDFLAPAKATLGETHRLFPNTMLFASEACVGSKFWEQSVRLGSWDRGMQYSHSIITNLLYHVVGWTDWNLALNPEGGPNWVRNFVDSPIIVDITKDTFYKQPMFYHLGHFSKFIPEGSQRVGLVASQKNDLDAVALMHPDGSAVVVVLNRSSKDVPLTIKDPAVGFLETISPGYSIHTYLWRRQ

N=C(N)c1ccc(N=Nc2c(O)ccc3c2[nH]c2ccccc23)cc1
Potency [1]: > 11.4 µM
activity change, negative = inhibition [2]: 13.5%
activity change, negative = inhibition [3]: 8.15%
outcome [4]: inactive
Potency [5]: > 46 µM
Potency [6]: > 9.22 µM
activity change, negative = inhibition [7]: -6.35% [at 11.4 µM]
Potency [8]: inactive
Potency [9]: 1.26 µM (active)
Potency [10]: inactive
activity change, negative = inhibition [11]: -5.36% [at 30.8 µM]
activation [12]: 33.2% [at 30.8 µM]

Oc1ccc(Br)cc1CNc1cccc2cccnc12
Potency [10]: 33.8 µM (active)
Potency [11]: inactive

S=C(Nc1ccc2nsnc2c1)NC1CCCCC1
Potency [10]: inactive
Potency [11]: inactive

O/N=C(/c1ccc(F)cc1)C1CC1c1c(F)cccc1Cl (stereo not given)
Potency [10]: inactive
Potency [11]: inactive

O=S(=O)(c1ccccc1)c1nc(Nc2cccc(O)c2)sc1Cl
Potency [10]: inactive
Potency [11]: inactive
